Measurements published in PubChem BioAssay (Tox21).
Records with an inconclusive call do not appear. Activity calls are given as the source filed them. Unless noted, calls follow the shape of the dose curve; as a rule, active = well fitted curve in the direction sought with a large enough effect in the repeat runs; inconclusive = weak or mixed curves; inactive = no such curve, though single readings can be large; an effect the other way counts as inactive or inconclusive.

Key:
[1] = qHTS assay for small molecule agonists of the p53 signaling pathway (AID 651631; calls by dose curve; also: nearly all actives have a fitted effect of over 15% in size)
Method in brief: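 Agonist mode screen using a stably integrated beta-lactamase gene under p53 response elements in HCT-116 cells. Compound exposure lasts 16 h at 37 °C; fluorescence intensity is measured following 2 h FRET substrate loading.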

[2] = qHTS assay for small molecules that induce genotoxicity in human embryonic kidney cells expressing luciferase-tagged ATAD5 (AID 651632); also: nearly all actives have a fitted effect of over 15% in size
Method in brief: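 HEK293T cells carrying a luciferase reporter tagged to ATAD5 were exposed to compound or DMSO vehicle for 16 hr at 37C, 5% CO2. Amplite was added, and after 30 min at room temperature luciferase activity was read as a marker of ATAD5 induction.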

[3] = qHTS assay for small molecule agonists of the p53 signaling pathway - cell viability (AID 651633; calls by dose curve;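 also: p53RE-bla HCT reporter cells with a stable beta-lactamase p53 reporter; series mostly up to about 83 µM; nearly all actives have a fitted effect of over 30% in size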)
Method in brief: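 p53RE-bla cells, seeded at 4,000 per well and rested 5 h at 37 C/5% CO2, received compounds in DMSO for 16 h at 37 C. CellTiter-Glo was then added, and luminescence was read after 30 min at room temperature to gauge cytotoxicity.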

[4] = qHTS assay for small molecules that induce genotoxicity in human embryonic kidney cells expressing luciferase-tagged ATAD5 - cell viability (AID 651634; calls by dose curve; also: nearly all actives have a fitted effect of over 25% in size)
Method in brief: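 HEK293T cells expressing luciferase-tagged ATAD5 were exposed to compound or DMSO for 15.5 hr at 37C, 5% CO2. Viability was then read as live-cell protease activity by CellTiter-Fluor fluorescence after 30 min at 37C.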

[5] = qHTS assay for small molecule disruptors of the mitochondrial membrane potential - cell viability (AID 720634; calls by dose curve;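 also: human HepG2 liver cancer cells; series mostly up to about 83 µM; nearly all actives have a fitted effect of over 20% in size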)
Method in brief: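 HepG2 cells seeded overnight at 37 C, then exposed to compound or DMSO for 1 hr at 37 C, 5% CO2. m-MPI dye added, then CellTiter-Glo for 30 min at room temperature; viability read as ATP luminescence.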

[6] = qHTS assay for small molecule disruptors of the mitochondrial membrane potential (AID 720635)
Method in brief: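 HepG2 cells (2,000/well) attached overnight at 37C, then took compound for 1 hr at 37C, 5% CO2. Mito-MPS dye was added for 30 min; fluorescence was read at 490/535 nm (monomers) and 540/590 nm (aggregates).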

[7] = qHTS assay to test for compound auto fluorescence at 460 nm (blue) in HEK293 cells (AID 720678)
Method in brief: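 HEK293 cells (2,000/well, medium with 10% dialyzed FBS) attached 4-5 hr, then exposed to compound overnight at 37C, 5% CO2. Blue fluorescence read at 405/460 nm, with triamterene as reference fluorophore.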

[8] = qHTS assay to test for compound auto fluorescence at 590 nm (red) in HEK293 cells (AID 720679)
Method in brief: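 HEK293 cells (2,000/well, 10% dialyzed FBS) attached 4-5 hr, then dosed with compound or DMSO and incubated overnight at 37C, 5% CO2. Red fluorescence read at 540/590 nm, Rose Bengal sodium as reference fluorophore.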

[9] = qHTS assay to test for compound auto fluorescence at 535 nm (green) in HepG2 cells (AID 720675)
[10] = qHTS assay to test for compound auto fluorescence at 590 nm (red) in HepG2 cells (AID 720674)
Method in brief: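 Rose Bengal sodium served as the red fluorophore standard. HepG2 monolayers (overnight attachment, MEM with 10% FBS) were exposed to test compounds for 1 hr at 37 C and read at Ex 540/Em 590 nm.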
% is scaled to controls: 0 for no effect and ±100 for the full control effect.

C=C(C)C(=O)OCC1CCCO1 (configuration not stated)
inactive: Potency [1] | Potency [2] | Potency [3] | Potency [4] | outcome [5] | Potency [6] | outcome [7] | outcome [8]

CCNS(=O)(=O)c1ccc(C)cc1
inactive: Potency [1] | Potency [2] | Potency [3] | Potency [4] | outcome [5] | Potency [6] | outcome [9] | outcome [7] | outcome [8]

O=C1CCCCCCCCCCCCCCO1
inactive: Potency [1] | Potency [2] | Potency [3] | Potency [4] | outcome [5] | Potency [6] | outcome [10] | outcome [9] | outcome [7] | outcome [8]

CNCCO
inactive: Potency [1] | Potency [2] | Potency [3] | Potency [4] | outcome [5] | Potency [6] | outcome [10] | outcome [9] | outcome [7] | outcome [8]

CC(=O)N[C@H]1[C@H]([C@H](O)[C@H](O)CO)OC(C(=O)O)=C[C@@H]1N=C(N)N
inactive: Potency [1] | Potency [2] | Potency [3] | Potency [4] | outcome [5] | outcome [10] | outcome [9] | outcome [7] | outcome [8]

CCCO[Si](OCCC)(OCCC)OCCC
inactive: Potency [1] | Potency [2] | Potency [3] | Potency [4] | outcome [5] | Potency [6] | outcome [10] | outcome [9] | outcome [7] | outcome [8]

O=Cc1cccc(Br)c1
inactive: Potency [1] | Potency [2] | Potency [3] | Potency [4] | outcome [5] | Potency [6] | outcome [10] | outcome [9] | outcome [7] | outcome [8]

O=C(O)c1cc(C(=O)O)cc(C(=O)O)c1
inactive: Potency [1] | Potency [2] | Potency [3] | Potency [4] | outcome [5] | Potency [6] | outcome [10] | outcome [9] | outcome [7] | outcome [8]

CC(C)C(=O)OC(=O)C(C)C
inactive: Potency [1] | Potency [2] | Potency [3] | Potency [4] | outcome [5] | Potency [6] | outcome [10] | outcome [9] | outcome [7] | outcome [8]

CC(C(=O)O)c1cccc(Oc2ccccc2)c1 (configuration not stated)
inactive: Potency [1] | Potency [2] | Potency [3] | Potency [4] | outcome [5] | Potency [6] | fluorescence, relative to Rose Bengal [10] -0.601% [at 18.6 µM] | fluorescence, % of fluorescent control [8] -0.0737% [at 18.6 µM]

CCCn1cc[n+](C)c1C
inactive: Potency [1] | Potency [2] | Potency [3] | Potency [4] | outcome [5] | outcome [10] | outcome [9] | outcome [7] | outcome [8]

c1coc(CNc2ncnc3nc[nH]c23)c1
inactive: Potency [1] | Potency [2] | Potency [3] | Potency [4] | outcome [5] | outcome [10] | outcome [9] | outcome [7] | outcome [8]

Cc1cc(C)c(N=Nc2c(O)c(S(=O)(=O)O)cc3cc(S(=O)(=O)O)ccc23)cc1C
inactive: activation [1] -4.32% [at 8.3 µM] | activation [2] 1.99% [at 8.08 µM] | activity change, negative = cytotoxicity [3] 11.3% [at 8.08 µM] | activity, negative = cytotoxicity [4] -13.8% [at 8.08 µM] | activity change, negative = cytotoxicity [5] -3.07% [at 8.08 µM] | fluorescence, relative to Rose Bengal [10] 0.0524% [at 9.17 µM] | fluorescence, % of fluorescein control [9] -0.0414% [at 9.17 µM] | fluorescence, % of triamterene [7] -0.0938% [at 9.17 µM] | fluorescence, % of fluorescent control [8] -0.166% [at 9.17 µM]

O=C(O)CCSCCC(=O)O
inactive: Potency [1] | Potency [2] | Potency [3] | Potency [4] | Potency [6] | outcome [10] | outcome [9] | outcome [7] | outcome [8]

CC(N)C12CC3CC(CC(C3)C1)C2 (configuration not stated)
inactive: Potency [1] | Potency [2] | Potency [3] | Potency [4] | outcome [5] | outcome [10] | outcome [7] | outcome [8]

C[N+]1(C)[C@@H]2CC(OC(=O)[C@H](CO)c3ccccc3)C[C@H]1[C@@H]1O[C@@H]12 (some centres not stated)
inactive: Potency [1] | Potency [2] | Potency [3] | Potency [4] | outcome [9] | outcome [7] | outcome [8]

CC1=CCC(O)(C(C)C)CC1 (configuration not stated)
inactive: Potency [1] | Potency [2] | Potency [3] | Potency [4] | outcome [5] | outcome [10] | outcome [9] | outcome [7] | outcome [8]

CC1=CC(=O)[C@H]2C[C@@H]1C2(C)C
inactive: Potency [1] | Potency [2] | Potency [4] | outcome [5] | outcome [10] | outcome [9] | outcome [7] | outcome [8]

CC1=NN(c2cc(S(=O)(=O)O)ccc2Cl)C(=O)C1N=Nc1ccccc1 (configuration not stated)
inactive: Potency [1] | Potency [2] | Potency [3] | outcome [5] | outcome [10] | outcome [9] | outcome [7] | outcome [8]

CCCCCCCCN1CCCC1=O
inactive: Potency [1] | Potency [2] | Potency [3] | Potency [4] | outcome [5] | outcome [10] | outcome [7] | outcome [8]

CN(C)CCCN(C)CCCN(C)C
inactive: Potency [1] | Potency [2] | Potency [3] | Potency [4] | outcome [5] | outcome [10] | outcome [9] | outcome [7] | outcome [8]

C[C@@H]1CCC[C@H](C)N1
inactive: Potency [1] | Potency [2] | Potency [4] | outcome [5] | Potency [6] | fluorescence, relative to Rose Bengal [10] 0.289% [at 18.6 µM] | fluorescence, % of fluorescein control [9] 0.0643% [at 18.6 µM] | fluorescence, % of triamterene [7] 0.0181% [at 18.6 µM] | fluorescence, % of fluorescent control [8] 0.0043% [at 18.6 µM]

CCOc1ccccc1OCC
inactive: Potency [1] | Potency [2] | Potency [4] | outcome [5] | Potency [6] | outcome [9] | outcome [7] | outcome [8]

CC1(C)OC[C@@H](COC(=O)CCc2ccc(OC[C@@H](O)CNCCNC(=O)N3CCOCC3)cc2)O1
inactive: Potency [1] | Potency [2] | Potency [3] | Potency [4] | Potency [6] | outcome [10] | outcome [7] | outcome [8]
